{"source": "PubChem BioAssay AID1159580", "about": "(chemical genetic matrix, 2015)", "test": "chemical genetic growth profiling, strain panel (AID 1159580);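 also: tested at 20 µM; growth read once vehicle control cultures reached saturation at 30 °C; 1 = growth at the plate median or of vehicle wells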", "settings": "growth OD", "note": "About 2,000 (36%) of roughly 5,500 compounds were called active. Roughly 18% stayed inconclusive and do not appear here. This is one part of the list. A number with no mark means an inactive call. Rule as the data show it: active = normalized growth mostly below about 0.91 (no sharp cut-off); inconclusive = no clear call, values can overlap the other calls; inactive = mostly above about 0.92.", "data": [{"smiles": "CO[C@H]1CC(O[C@@H]2/C(C)=C/C[C@@H]3C[C@@H](C[C@]4(CC[C@H](C)[C@@H](C5CCCCC5)O4)O3)OC(=O)[C@@H]3C=C(C)/C(=N\\O)[C@H]4OC/C(=C\\C=C\\[C@@H]2C)[C@]43O)O[C@@H](C)C1O", "note": "(stereo not given in full)", "values": [{"measurement": "normalized growth", "setting": "S. cerevisiae deletion strains, locus YJR066W, strain TOR1, stronger effect = lower value", "result": "0.659 (active)"}, {"measurement": "normalized growth", "setting": "S. cerevisiae deletion strains, locus YKL009W, strain mrt4, stronger effect = lower value", "result": 0.975}, {"measurement": "normalized growth", "setting": "S. cerevisiae deletion strains, locus YKL068W, stronger effect = lower value", "result": 1}, {"measurement": "normalized growth", "setting": "S. cerevisiae deletion strains, locus YKL085W, strain MDH1 (second series), stronger effect = lower value", "result": 0.997}, {"measurement": "normalized growth", "setting": "S. cerevisiae deletion strains, locus YKL085W, strain MDH1, stronger effect = lower value", "result": 0.997}, {"measurement": "normalized growth", "setting": "S. cerevisiae deletion strains, locus YKL160W, strain elf1, stronger effect = lower value", "result": 0.993}, {"measurement": "normalized growth", "setting": "S. cerevisiae deletion strains, locus YKL190W, strain CNB1, stronger effect = lower value", "result": 0.982}, {"measurement": "normalized growth", "setting": "S. cerevisiae deletion strains, locus YKR001C, strain vps1, stronger effect = lower value", "result": "0.745 (active)"}, {"measurement": "normalized growth", "setting": "S. cerevisiae deletion strains, locus YKR026C, strain gcn3, stronger effect = lower value", "result": 1.02}, {"measurement": "normalized growth", "setting": "S. cerevisiae deletion strains, locus YKR091W, strain srl3, stronger effect = lower value", "result": 1.01}, {"measurement": "normalized growth", "setting": "S. cerevisiae deletion strains, locus YLL001W, strain dnm1, stronger effect = lower value", "result": 0.974}, {"measurement": "normalized growth", "setting": "S. cerevisiae deletion strains, locus YLL026W, stronger effect = lower value", "result": 1.01}, {"measurement": "normalized growth", "setting": "S. cerevisiae deletion strains, locus YLL041C, strain sdh2, stronger effect = lower value", "result": 1.01}, {"measurement": "normalized growth", "setting": "S. cerevisiae deletion strains, locus YLR027C, strain aat2, stronger effect = lower value", "result": 1.01}, {"measurement": "normalized growth", "setting": "S. cerevisiae deletion strains, locus YLR039C, strain RIC1, stronger effect = lower value", "result": "0.492 (active)"}, {"measurement": "normalized growth", "setting": "S. cerevisiae deletion strains, locus YLR058C, strain SHM2, stronger effect = lower value", "result": 0.987}, {"measurement": "normalized growth", "setting": "S. cerevisiae deletion strains, locus YLR102C, strain apc9, stronger effect = lower value", "result": 0.997}, {"measurement": "normalized growth", "setting": "S. cerevisiae deletion strains, locus YLR113W, strain HOG1, stronger effect = lower value", "result": "0.284 (active)"}, {"measurement": "normalized growth", "setting": "S. cerevisiae deletion strains, locus YLR221C, strain rsa3, stronger effect = lower value", "result": 1.01}, {"measurement": "normalized growth", "setting": "S. cerevisiae deletion strains, locus YLR258W, strain gsy2, stronger effect = lower value", "result": 1}, {"measurement": "normalized growth", "setting": "S. cerevisiae deletion strains, locus YLR262C, strain YPT6 (second series), stronger effect = lower value", "result": "0.312 (active)"}, {"measurement": "normalized growth", "setting": "S. cerevisiae deletion strains, locus YLR262C, strain YPT6, stronger effect = lower value", "result": "0.415 (active)"}, {"measurement": "normalized growth", "setting": "S. cerevisiae deletion strains, locus YLR268W, strain sec22, stronger effect = lower value", "result": 0.928}, {"measurement": "normalized growth", "setting": "S. cerevisiae deletion strains, locus YLR320W, strain mms22, stronger effect = lower value", "result": 0.96}, {"measurement": "normalized growth", "setting": "S. cerevisiae deletion strains, locus YLR330W, strain CHS5, stronger effect = lower value", "result": 0.978}, {"measurement": "normalized growth", "setting": "S. cerevisiae deletion strains, locus YLR342W, strain FKS1 (second series), stronger effect = lower value", "result": "0.526 (active)"}, {"measurement": "normalized growth", "setting": "S. cerevisiae deletion strains, locus YLR342W, strain FKS1, stronger effect = lower value", "result": 0.985}, {"measurement": "normalized growth", "setting": "S. cerevisiae deletion strains, locus YLR357W, strain rsc2, stronger effect = lower value", "result": 0.854}, {"measurement": "normalized growth", "setting": "S. cerevisiae deletion strains, locus YLR370C, strain arc18, stronger effect = lower value", "result": 0.993}, {"measurement": "normalized growth", "setting": "S. cerevisiae deletion strains, locus YLR371W, strain rom2, stronger effect = lower value", "result": 0.995}, {"measurement": "normalized growth", "setting": "S. cerevisiae deletion strains, locus YLR384C, strain iki3, stronger effect = lower value", "result": 1.01}, {"measurement": "normalized growth", "setting": "S. cerevisiae deletion strains, locus YLR418C, strain cdc73, stronger effect = lower value", "result": 0.936}, {"measurement": "normalized growth", "setting": "S. cerevisiae deletion strains, locus YML016C, strain PPZ1, stronger effect = lower value", "result": 0.995}, {"measurement": "normalized growth", "setting": "S. cerevisiae deletion strains, locus YML032C, strain rad52, stronger effect = lower value", "result": 0.987}, {"measurement": "normalized growth", "setting": "S. cerevisiae deletion strains, locus YML120C, strain ndi1, stronger effect = lower value", "result": 0.995}, {"measurement": "normalized growth", "setting": "S. cerevisiae deletion strains, locus YML124C, strain tub3, stronger effect = lower value", "result": 1}, {"measurement": "normalized growth", "setting": "S. cerevisiae deletion strains, locus YMR058W, strain fet3, stronger effect = lower value", "result": 1.02}, {"measurement": "normalized growth", "setting": "S. cerevisiae deletion strains, locus YMR078C, strain ctf18, stronger effect = lower value", "result": 0.986}, {"measurement": "normalized growth", "setting": "S. cerevisiae deletion strains, locus YMR125W, strain sto1, stronger effect = lower value", "result": 1.03}, {"measurement": "normalized growth", "setting": "S. cerevisiae deletion strains, locus YMR129W, stronger effect = lower value", "result": 1.02}, {"measurement": "normalized growth", "setting": "S. cerevisiae deletion strains, locus YMR205C, strain PFK2, stronger effect = lower value", "result": 0.997}, {"measurement": "normalized growth", "setting": "S. cerevisiae deletion strains, locus YMR223W, strain ubp8, stronger effect = lower value", "result": 0.993}, {"measurement": "normalized growth", "setting": "S. cerevisiae deletion strains, locus YMR231W, strain pep5, stronger effect = lower value", "result": 0.998}, {"measurement": "normalized growth", "setting": "S. cerevisiae deletion strains, locus YMR263W, strain SAP30, stronger effect = lower value", "result": 0.977}, {"measurement": "normalized growth", "setting": "S. cerevisiae deletion strains, locus YMR307W, strain GAS1, stronger effect = lower value", "result": 0.911}, {"measurement": "normalized growth", "setting": "S. cerevisiae deletion strains, locus YNL067W, strain RPL9B, stronger effect = lower value", "result": 0.988}, {"measurement": "normalized growth", "setting": "S. cerevisiae deletion strains, locus YNL071W, strain lat1, stronger effect = lower value", "result": 1.02}, {"measurement": "normalized growth", "setting": "S. cerevisiae deletion strains, locus YNL183C, strain NPR1, stronger effect = lower value", "result": "0.512 (active)"}, {"measurement": "normalized growth", "setting": "S. cerevisiae deletion strains, locus YNL209W, strain ssb2, stronger effect = lower value", "result": 0.977}, {"measurement": "normalized growth", "setting": "S. cerevisiae deletion strains, locus YNL233W, strain BNI4, stronger effect = lower value", "result": 0.971}, {"measurement": "normalized growth", "setting": "S. cerevisiae deletion strains, locus YNL248C, strain rpa49, stronger effect = lower value", "result": 1.03}, {"measurement": "normalized growth", "setting": "S. cerevisiae deletion strains, locus YNL250W, strain rad50, stronger effect = lower value", "result": 0.967}, {"measurement": "normalized growth", "setting": "S. cerevisiae deletion strains, locus YNL271C, strain bni1, stronger effect = lower value", "result": 0.922}, {"measurement": "normalized growth", "setting": "S. cerevisiae deletion strains, locus YNL298W, strain CLA4, stronger effect = lower value", "result": 0.933}, {"measurement": "normalized growth", "setting": "S. cerevisiae deletion strains, locus YNL307C, strain MCK1, stronger effect = lower value", "result": 0.957}, {"measurement": "normalized growth", "setting": "S. cerevisiae deletion strains, locus YNL322C, strain KRE1 (second series), stronger effect = lower value", "result": 1.02}, {"measurement": "normalized growth", "setting": "S. cerevisiae deletion strains, locus YNL322C, strain KRE1, stronger effect = lower value", "result": 0.99}, {"measurement": "normalized growth", "setting": "S. cerevisiae deletion strains, locus YNR049C, strain mso1, stronger effect = lower value", "result": 0.984}, {"measurement": "normalized growth", "setting": "S. cerevisiae deletion strains, locus YNR052C, strain pop2, stronger effect = lower value", "result": 0.99}, {"measurement": "normalized growth", "setting": "S. cerevisiae deletion strains, locus YOL006C, strain TOP1, stronger effect = lower value", "result": 0.901}, {"measurement": "normalized growth", "setting": "S. cerevisiae deletion strains, locus YOL012C, strain htz1", "result": 0.49}, {"measurement": "normalized growth", "setting": "S. cerevisiae deletion strains, locus YOL147C, strain pex11, stronger effect = lower value", "result": 1.01}, {"measurement": "normalized growth", "setting": "S. cerevisiae deletion strains, locus YOR001W, strain rrp6, stronger effect = lower value", "result": 0.986}, {"measurement": "normalized growth", "setting": "S. cerevisiae deletion strains, locus YOR061W, strain CKA2, stronger effect = lower value", "result": 0.98}, {"measurement": "normalized growth", "setting": "S. cerevisiae deletion strains, locus YOR069W, strain VPS5, stronger effect = lower value", "result": 0.99}, {"measurement": "normalized growth", "setting": "S. cerevisiae deletion strains, locus YOR070C, strain gyp1, stronger effect = lower value", "result": 0.994}, {"measurement": "normalized growth", "setting": "S. cerevisiae deletion strains, locus YOR080W, strain dia2, stronger effect = lower value", "result": 1.02}, {"measurement": "normalized growth", "setting": "S. cerevisiae deletion strains, locus YOR083W, strain WHI5, stronger effect = lower value", "result": 1}, {"measurement": "normalized growth", "setting": "S. cerevisiae deletion strains, locus YOR106W, strain vam3, stronger effect = lower value", "result": 1.05}, {"measurement": "normalized growth", "setting": "S. cerevisiae deletion strains, locus YOR136W, strain idh2, stronger effect = lower value", "result": 0.974}, {"measurement": "normalized growth", "setting": "S. cerevisiae deletion strains, locus YOR144C, strain elg1, stronger effect = lower value", "result": 0.999}, {"measurement": "normalized growth", "setting": "S. cerevisiae deletion strains, locus YOR184W, strain ser1, stronger effect = lower value", "result": 0.991}, {"measurement": "normalized growth", "setting": "S. cerevisiae deletion strains, locus YOR231W, strain MKK1, stronger effect = lower value", "result": 0.962}, {"measurement": "normalized growth", "setting": "S. cerevisiae deletion strains, locus YOR265W, strain rbl2, stronger effect = lower value", "result": 0.995}, {"measurement": "normalized growth", "setting": "S. cerevisiae deletion strains, locus YOR270C, strain vph1, stronger effect = lower value", "result": 0.991}, {"measurement": "normalized growth", "setting": "S. cerevisiae deletion strains, locus YOR290C, strain snf2, stronger effect = lower value", "result": 1.04}, {"measurement": "normalized growth", "setting": "S. cerevisiae deletion strains, locus YOR316C, strain cot1, stronger effect = lower value", "result": 0.99}, {"measurement": "normalized growth", "setting": "S. cerevisiae deletion strains, locus YPL051W, strain arl3, stronger effect = lower value", "result": "0.8 (active)"}, {"measurement": "normalized growth", "setting": "S. cerevisiae deletion strains, locus YPL055C, strain LGE1, stronger effect = lower value", "result": 1}, {"measurement": "normalized growth", "setting": "S. cerevisiae deletion strains, locus YPL078C, strain atp4, stronger effect = lower value", "result": 1.03}, {"measurement": "normalized growth", "setting": "S. cerevisiae deletion strains, locus YPL106C, strain sse1, stronger effect = lower value", "result": "0.62 (active)"}, {"measurement": "normalized growth", "setting": "S. cerevisiae deletion strains, locus YPL240C, strain hsp82, stronger effect = lower value", "result": 1.01}, {"measurement": "normalized growth", "setting": "S. cerevisiae deletion strains, locus YPL241C, strain CIN2, stronger effect = lower value", "result": 0.979}, {"measurement": "normalized growth", "setting": "S. cerevisiae deletion strains, locus YPL256C, strain CLN2, stronger effect = lower value", "result": "0.629 (active)"}, {"measurement": "normalized growth", "setting": "S. cerevisiae deletion strains, locus YPR119W, strain clb2, stronger effect = lower value", "result": 0.995}, {"measurement": "normalized growth", "setting": "S. cerevisiae deletion strains, locus YPR141C, strain kar3, stronger effect = lower value", "result": 0.992}, {"measurement": "normalized growth", "setting": "S. cerevisiae deletion strains, locus YPR163C, strain tif3, stronger effect = lower value", "result": 0.972}, {"measurement": "normalized growth", "setting": "S. cerevisiae deletion strains, locus YPR167C, strain met16, stronger effect = lower value", "result": 0.985}, {"measurement": "normalized growth", "setting": "S. cerevisiae deletion strains, strain wtn01, stronger effect = lower value", "result": 0.996}, {"measurement": "normalized growth", "setting": "S. cerevisiae strains, strain wild type, stronger effect = lower value", "result": 0.985}]}]}
